Screening results deposited in PubChem by University of Kansas High Throughput Screening Laboratory.
Sampled rows, rich in hits. Any-hit rate of the full collection: about 3.5%.
mHTT-CaM PPI inh: inhibitors of human mutant huntingtin-calmodulin interaction; AlphaScreen His-mHTT/GST-CaM binding, luminescence; inhibition, % at 15 µM; 190,000 compounds, 3.6% hits;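 further: 0% = both proteins with DMSO and 100% = one protein alone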
Pf apPOL inh: Pf-apPOL DNA polymerase inhibition | Recombinant Pf-apPOL, molecular beacon fluorescence, 1.5 h | inhibition, % at 10 µM | 210,000 compounds, 0.25% hits
The depositor's hits bear a star; . = not tested or not shown; + = active, no number. No stated cut-off is given here; in the data, active means inhibition above about 50%; inactive means the rest.

SMILES	mHTT-CaM PPI inh	Pf apPOL inh
CC(=O)c1cccc(NC(=O)CN(C)S(=O)(=O)c2ccc3[nH]c4c(c3c2)CCCC4)c1	28	-2
O=C(CCC1CCN(c2cc(NC3CC3)ncn2)CC1)NCc1cnccn1	4	-3
CCCc1ccc(OCC(O)CN2CCCC2)cc1 (stereo not drawn)	-3	-1
CCc1noc(-c2cccnc2N2CCCN(C(=O)C3CC3)CC2)n1	0	-5
Cc1ccc(-c2nnc(N3CCC(C(=O)NCc4ccccc4)CC3)o2)cc1	6	-2
Cc1ccc(COCc2nn(C)c3c2CN(S(=O)(=O)c2cc(C)cc(C)c2)CC3)cc1	14	-5
NC(=O)c1c(NC(=O)C2CCCN(C(=O)c3ccco3)C2)sc2c1CCCC2 (stereo not drawn)	73*	-7
Cc1ccc(C(NC(=O)C(C)C)c2ccc3cccnc3c2O)cc1 (stereo not drawn)	100*	2
COc1ccc(Nc2cc(C)c3cc(C)ccc3n2)cc1	56*	-1
CCOCC(=O)N1CCCC(c2ccnc(Nc3ccc(C)cc3)n2)C1 (stereo not drawn)	38	-3
N#CCOc1nc(-c2ccccc2)cc(-c2ccco2)c1C#N	.	0
CCOc1cc(C(Nc2cc(C)ccn2)c2ccc3cccnc3c2O)ccc1O (stereo not drawn)	100*	-2
COc1cccc(CNC(=O)c2cc3c(s2)CCN(C(=O)c2ccc(F)cc2)C3)c1	12	-4
Cn1nc(C(=O)NCc2ccc(F)cc2)c2c1CCN(C(=O)CC1CCCC1)C2	76*	-12
Cn1cnc2c1CN(CC(=O)NCc1cccc(C(F)(F)F)c1)CC2	68*	-6
O=C(NCCc1csc(C2CCCN(C(=O)c3ccc(F)c(Cl)c3)C2)n1)C1CCC1 (stereo not drawn)	12	-3
O=C(NCc1ccccn1)c1cccc(CN2C(=O)C3CCCN3C(=O)c3ccccc32)c1 (stereo not drawn)	9	-6
CCCCC(=O)NC(/C=C/c1ccccc1)c1cc([N+](=O)[O-])c2cccnc2c1O (stereo not drawn)	14	-3
Clc1cccc(Cc2nc(-c3ccc4nncn4c3)no2)c1	1	7
CCSc1nnc2c(n1)OC(c1cccc(OC)c1)N(C(C)=O)c1ccccc1-2 (stereo not drawn)	20	-10
COc1ccccc1N1CCN(CC(O)COc2ccc(C)c(C)c2)CC1 (stereo not drawn)	38	-2
COc1cc(CN2CCN(c3ccc([N+](=O)[O-])cc3)CC2)cc(I)c1O	42	-7
Oc1ccccc1-c1nc2ccccc2[nH]1	65*	1
COc1ccc(OCC2CN(C(=O)c3ccc(C)cc3)CCO2)cc1 (stereo not drawn)	1	-1
NNc1nc(-c2ccccc2)c2cc(Br)ccc2n1	76*	-10
SMILES	mHTT-CaM PPI inh	Pf apPOL inh
CC1=C(C(=O)Nc2ccccc2)C(c2ccc(OCc3ccccc3)cc2)n2nnnc2N1 (stereo not drawn)	62*	-5
CC(C)Cn1c(-c2ccc(S(=O)(=O)N3CCOCC3)cc2)csc1=Nc1ccc(F)cc1	34	-2
O=C1OC2(CCCCC2)OC(=O)C1=Cc1ccc(Br)o1	30	-9
Cc1noc(-c2cccnc2)c1C(=O)N1CCC(Cc2ccccc2)CC1	20	-1
Cc1ccc(S(N)(=O)=O)cc1NC(=O)c1cc(-c2ccccc2Cl)nc2ccccc12	30	-1
CSc1ccccc1-c1nnc(NC(=O)CCOc2ccccc2)o1	-2	0
COc1ccc(CC(=O)N2CCc3cn(C)c4cccc(c34)C2)cc1	57*	-2
Clc1cccc(Cl)c1CNc1ccc2c(c1)OCO2	69*	-3
CCCN(C)Cc1nc2nc(C)cc(N3CCCCCC3)n2n1	19	-7
O=C(N/C(=C\c1cccc(F)c1)C(=O)N1CCSCC1)c1ccccc1Br	8	-3
COc1ccc(NC(=O)C2CC(=O)N(CCc3c[nH]c4ccc(Cl)cc34)C2)cc1 (stereo not drawn)	87*	-5
COc1ccc(-c2c([C@H]3[C@@H]4C=CCC[C@@]4(C)C(=O)N3Cc3ccccc3)ccc3ccccc23)cc1	58*	-5
CCC(=O)N1CCc2sc(S(=O)(=O)NCc3ccc4c(c3)OCO4)cc2C1	2	-5
CCOc1cc(/C=C2\C(=O)Nc3ccc(Br)cc32)cc(Br)c1OCC	9	0
Cc1ccc(C)n1-c1ccc(C(=O)O)cc1O	12	-1
CCc1c(-c2ccccc2)n(CCCO)c2nc3c(c(=O)n(C)c(=O)n3C)n12	17	-2
CCn1cc(CN2CCC(C(=O)NCc3ccc(N(C)C)cc3)CC2)c2cc(OC)ccc21	56*	-2
CC(C)CC(=O)N1CCN(Cc2cccc(Br)c2)CC1	8	-2
O=C(CCS(=O)(=O)Cc1ccccc1F)NCC1CCCO1 (stereo not drawn)	-5	-14
Oc1ccccc1/C=C/c1nc(-c2ccccc2O)n(-c2ccccc2)n1	18	11
CN(C)/C=C1\C(=O)N(c2ccc([N+](=O)[O-])cc2)N=C1c1ccccc1	25	59*
Cc1cc(Br)ccc1NC(=O)Cc1cn(C)c2ccccc12	1	-6
CS(=O)(=O)N(CC(=O)NCc1ccccn1)c1ccc(Oc2ccccc2)cc1	3	-12
Cn1cccc1/C=N/Nc1ccc(F)cc1	+	.
O=C1NN(c2ccc(F)cc2)C(=O)/C1=C/c1cccc(Br)c1	70*	17
SMILES	mHTT-CaM PPI inh	Pf apPOL inh
Cc1ccc(N2CCC(C(=O)NCCc3ccccc3)C2=O)cc1Cl (stereo not drawn)	14	-1
CN1C(=O)CCc2cc(C(=O)N3CCCCC3)ccc21	-3	-1
COc1cc(/C=C2\NC(=O)NC2=O)cc(Br)c1O	13	-4
Cc1ccc(N2C=NS(=O)(=O)c3cccnc32)cc1Cl	-4	9
CC(=O)c1cccc(NS(=O)(=O)c2ccc3[nH]c4c(c3c2)CCCC4)c1	84*	0
O[C@H]1C[C@H](c2ccccc2)N(CC2CCCCC2)C[C@@H]1n1cc(C2CC2)nn1	93*	-2
Cc1cc(C)c(O)c(N=Cc2cc3c(cc2[N+](=O)[O-])OCO3)c1	52*	-2
NC(=O)c1ccc(-n2nnnc2SCC(=O)N2CCCCC2)cc1	1	-8
FC(F)(F)c1ccc(-c2nc(-c3cc(-c4ccc(Cl)cc4Cl)no3)cs2)cc1	.	-5
O=C(Nc1nc2c(F)cccc2s1)c1ccc([N+](=O)[O-])o1	4	3
O=c1cc(CO)oc(C(Nc2ncccn2)c2ccc(F)cc2)c1O (stereo not drawn)	10	-4
Cc1cc(C)cc(C(=O)Nc2c3c(nn2-c2ccccc2C)CSC3)c1	22	-4
CC(C)Cn1c(=O)c2c(ncn2Cc2ccc(F)cc2)n(-c2ccccc2)c1=O	7	2
O=[N+]([O-])c1ccc(N2CCN(S(=O)(=O)c3ccccc3)CC2)c(F)c1	7	-12
O=C(CN1CCN(Cc2ccccc2)CC1)N1CCCc2c1c(=O)oc1ccc(O)cc21	57*	3
Cc1ccc(-n2nc3c(c2NC(=O)/C=C/c2ccccc2)CSC3)cc1	45	9
O=C1Nc2ccccc2/C1=C/c1ccc(Cl)cc1Cl	10	-2
O=C1CSC(c2cn(-c3ccccc3)nc2-c2cc3ccccc3oc2=O)N1CC1CCCO1 (stereo not drawn)	58*	-4
COc1ccc(Cl)cc1C1=N/C(=C/c2cccc(C(F)(F)F)c2)C(=O)O1	5	5
CC(C)Oc1ccc(CNC(=O)C2CCCN(c3cn[nH]c(=O)c3)C2)cc1 (stereo not drawn)	11	-2
O=C(C[C@H]1C(=O)N(Cc2cccnc2)C[C@@H]1Cc1ccccc1)Nc1ccc(Br)cc1	27	-6
